Reference: ChEMBL document CHEMBL5308504, “Tm Shift (DSF) assay results for EUbOPEN Chemogenomics Library” (2023)

How the values were obtained:
[1] = target: Bromodomain-containing protein 4 (Homo sapiens) (UniProt O60885); conditions: Compound concentration 20.0 uM, Protein concentration 2.0 uM, Result type QC Liability
[2] = target: T1, Transcription intermediary factor 1-alpha (Homo sapiens) (UniProt O15164); conditions: Compound concentration 20.0 uM, Protein concentration 2.0 uM, Result type QC Liability
T1 sequence (whole entry): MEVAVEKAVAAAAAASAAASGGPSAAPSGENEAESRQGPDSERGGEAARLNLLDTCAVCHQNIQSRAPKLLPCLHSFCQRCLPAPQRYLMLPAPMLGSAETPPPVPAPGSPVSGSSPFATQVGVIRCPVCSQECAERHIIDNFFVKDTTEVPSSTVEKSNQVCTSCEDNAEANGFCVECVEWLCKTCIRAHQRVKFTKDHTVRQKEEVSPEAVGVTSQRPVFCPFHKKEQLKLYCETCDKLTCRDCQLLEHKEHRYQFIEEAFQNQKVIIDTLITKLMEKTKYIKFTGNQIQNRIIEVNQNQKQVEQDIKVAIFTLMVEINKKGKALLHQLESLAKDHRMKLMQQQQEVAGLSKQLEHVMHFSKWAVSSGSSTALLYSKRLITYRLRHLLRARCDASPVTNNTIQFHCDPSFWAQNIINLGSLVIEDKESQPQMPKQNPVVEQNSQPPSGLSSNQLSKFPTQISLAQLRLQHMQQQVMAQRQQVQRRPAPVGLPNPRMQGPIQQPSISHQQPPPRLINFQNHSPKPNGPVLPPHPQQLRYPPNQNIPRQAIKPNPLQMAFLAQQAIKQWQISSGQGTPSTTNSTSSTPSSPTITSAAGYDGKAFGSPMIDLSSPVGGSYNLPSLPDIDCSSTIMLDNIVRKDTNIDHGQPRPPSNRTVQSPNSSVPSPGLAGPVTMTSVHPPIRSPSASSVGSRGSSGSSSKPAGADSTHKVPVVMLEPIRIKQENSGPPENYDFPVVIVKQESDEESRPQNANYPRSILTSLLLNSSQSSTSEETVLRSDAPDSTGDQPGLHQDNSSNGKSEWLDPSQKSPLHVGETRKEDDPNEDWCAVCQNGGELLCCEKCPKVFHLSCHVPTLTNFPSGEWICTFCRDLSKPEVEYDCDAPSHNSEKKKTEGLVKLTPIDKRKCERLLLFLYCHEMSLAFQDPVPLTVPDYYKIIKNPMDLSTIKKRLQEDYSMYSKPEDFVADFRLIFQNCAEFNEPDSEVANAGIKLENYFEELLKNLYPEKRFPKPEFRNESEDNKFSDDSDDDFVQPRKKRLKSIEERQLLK

Fc1ccc(-c2c3cccc(C(F)(F)F)c3nn2Cc2ccc(F)cc2Cl)cc1
ΔTm [1]: -3.53 °C
ΔTm [2]: -1.16 °C

CNS(=O)(=O)c1ccc(N(C)C)c(Nc2ncnc3cc(OC)c(OC)cc23)c1
ΔTm [1]: -3.63 °C
ΔTm [2]: -2.8 °C

O=C(CNC(=O)c1ccc(-c2ccccc2)cc1)NC1CCCc2ccccc21 (stereo unspecified)
ΔTm [1]: -5.93 °C
ΔTm [2]: 2.55 °C

Cc1ccc(NS(=O)(=O)c2ccc3c(c2)C2C=CCC2C(c2ccc(C(=O)O)cc2)N3)cc1C (stereo unspecified)
ΔTm [1]: -2.09 °C
ΔTm [2]: -2.63 °C

CCCN1CCC(C#N)(NC(=O)[C@H](CC(C)(C)C)NC(=O)N2CCOCC2)CC1
ΔTm [1]: -0.48 °C
ΔTm [2]: 0.46 °C

Cc1c(CN2CCC3(CC2)CN(c2ncnc4sc(CC(F)(F)F)cc24)C3)ccc2c1cc(C#N)n2CC(N)=O
ΔTm [1]: 1.17 °C
ΔTm [2]: 0.7 °C

Cc1cc(OCCC(C)(C)O)cc(C)c1-c1ccc(F)c2c1CC[C@H]2Oc1ccc2c(c1)OC[C@H]2CC(=O)O
ΔTm [1]: -2.75 °C
ΔTm [2]: -2.29 °C

CN(C)CCC[C@@]1(c2ccc(F)cc2)OCc2cc(C#N)ccc21
ΔTm [1]: -1.59 °C
ΔTm [2]: -0.51 °C

COc1c(OCCCN2CCOCC2)ccc2c1N=C(NC(=O)c1cnc(N)nc1)N1CCN=C21
ΔTm [1]: -0.74 °C
ΔTm [2]: -2.86 °C

CC[C@@H](CO)Nc1nc(Nc2cccc(NC(=O)C(C)(C)C)c2)ncc1F
ΔTm [1]: -2.22 °C
ΔTm [2]: 0.33 °C

COc1cccc(-c2c(C)c(Cc3c(F)cccc3C(F)(F)F)c3n(c2=O)[C@@H]([C@@H](N)c2ccccc2)CS3)c1F
ΔTm [1]: -3.06 °C
ΔTm [2]: 0.28 °C

CCN(C(=O)CO)[C@H]1CN(/C(=N\C#N)Nc2cccc(OC(F)F)c2)N=C1c1ccc(Cl)c(Cl)c1
ΔTm [1]: 3.5 °C
ΔTm [2]: 0.3 °C

NCC1CCC(CNc2nc(NCc3ccccc3OC(F)(F)F)ncc2[N+](=O)[O-])CC1 (stereo unspecified)
ΔTm [1]: -3.36 °C
ΔTm [2]: -1.36 °C

N=C(N)NCCC[C@H](NC(=O)C(c1ccccc1)c1ccccc1)C(=O)NCc1ccc(CNC(N)=O)cc1
ΔTm [1]: 0.06 °C
ΔTm [2]: 0.24 °C

CN1CCc2cc(Nc3ncc(C(F)(F)F)c(NCc4cc[nH]n4)n3)ccc2C1
ΔTm [1]: -1.83 °C
ΔTm [2]: -1.85 °C

CC(C)S(=O)(=O)c1ccccc1Nc1nc(N[C@@H]2CCCN(CCCCCCCNC(=O)COc3cccc4c3C(=O)N(C3CCC(=O)N(C)C3=O)C4=O)C2)ncc1Cl (stereo partly specified)
ΔTm [1]: -2.43 °C
ΔTm [2]: -1.22 °C

CC(C)(C)OC(=O)CN1C(=O)c2c(OCC(=O)O)cccc2Oc2ccc(C(F)(F)F)cc21
ΔTm [1]: 0 °C
ΔTm [2]: 0.32 °C

Cc1nc2ccc(Oc3ccc(F)cc3)cc2c(=O)n1C[C@H]1CCCN(C(C)C)C1
ΔTm [1]: 0.67 °C
ΔTm [2]: 0.18 °C

Cc1cc(OCc2nc3ccccc3s2)ccc1NC(=O)Nc1ccc(Cl)c(Cl)c1
ΔTm [1]: 0.28 °C
ΔTm [2]: -0.82 °C

CN(CCCCCCC1=C(c2cc(F)cc(F)c2)CCCc2cc(O)ccc21)CCCCS(=O)(=O)CCCC(F)(F)F
ΔTm [1]: 1.66 °C
ΔTm [2]: 1.21 °C

COc1cc(C(=O)O)ncc1C#Cc1ccccc1NS(=O)(=O)c1cccc2c(N(C)C)ccnc12
ΔTm [1]: 0.26 °C
ΔTm [2]: -2.33 °C

Cc1ncc(C(=O)Nc2cc(C(C)(C)C)on2)cc1-n1cc(-c2cnn(C)c2C)nn1
ΔTm [1]: -3.35 °C
ΔTm [2]: -3.56 °C

CN(C)CC#Cc1ccc2[nH]c3c(c2c1)-c1nc(N)ncc1CCC3
ΔTm [1]: -1.33 °C
ΔTm [2]: -0.98 °C

CCO[C@H](COc1ccc(C(F)(F)F)cc1)CSc1ccc(OCC(=O)O)c(C)c1
ΔTm [1]: -2.72 °C
ΔTm [2]: -3.26 °C

CCc1ncnc(N2CCN(C(C)=O)CC2)c1C#Cc1ccc(N)nc1
ΔTm [1]: -1.64 °C
ΔTm [2]: -3.55 °C

O=C(NC[C@@H]1[C@H]2CN(C(=O)OCc3cc(C(F)(F)F)cc(C(F)(F)F)c3)C[C@@H]12)c1ccc2[nH]nnc2c1
ΔTm [1]: 2.07 °C
ΔTm [2]: 1.3 °C

CS(C)(=O)=Nc1ccc(-c2ccc(-c3nc4[nH]c(O[C@@H]5CO[C@H]6[C@@H]5OC[C@H]6O)nc4cc3Cl)cc2)cc1
ΔTm [1]: 1.46 °C
ΔTm [2]: 0.39 °C

C[C@@H]1Cc2c([nH]c3ccccc23)[C@@H](c2c(F)cc(/C=C/C(=O)O)cc2F)N1CC(C)(C)F
ΔTm [1]: 0.36 °C
ΔTm [2]: -0.62 °C

COc1cc(-c2nn([C@H]3CC[C@H](N4CCN(C(C)=O)CC4)CC3)c3ncnc(N)c23)ccc1NC(=O)c1cc2ccccc2n1C
ΔTm [1]: 0.13 °C
ΔTm [2]: -0.55 °C

Cc1cc(=O)n(C)c2cc(N3C(=O)CC[C@H](NS(=O)(=O)CC(C)C)[C@H]3c3ccc(Cl)cc3)ccc12
ΔTm [1]: -3.01 °C
ΔTm [2]: -3.49 °C

CCCCCCCC/C=C\CCCCCCCC(=O)NCCO
ΔTm [1]: -1.73 °C
ΔTm [2]: -2.56 °C

CC(C(=O)Nc1cc(C#N)ccc1CCCC(=O)O)c1ccc(F)c2ccccc12 (stereo unspecified)
ΔTm [1]: -0.24 °C
ΔTm [2]: -1.35 °C

CNc1ncc2cc(-c3ccc(-c4cccc(C)n4)cc3Cl)c(=O)n(C[C@H]3OC[C@H](N)CO3)c2n1
ΔTm [1]: -1.96 °C
ΔTm [2]: -2.28 °C
